The values below come from a collection of fitness landscapes (doi:10.1016/j.celrep.2020.107928).

To fix the notation:
B1: Caulobacter ParB omega fusion; a variant is named by its letters at X, in order, B8GW30 (parent)
chain: MESVVVGEPGMSEGRRGLGRGLSALLGEVDAAPAQAPGEQLGGSREAPIEILQRNPDQPRRTFREEDLEDLSNSIREKGVLQPILVRPSPDTAGEYQIVAGERAWRAAQRAGLKTVPIMVRELDDLAVLEIGIIENVQRADLNVLEEALSYKVLMEKFERTQENIAQTIGKSXSHVANXMRLLXLPDEVQSYLVSGELTAXHARAIAAAADPVALAKQIIEGGLSVRETEALARKAPNLSAGKSKGGRPPRVKDTDTQALESDLSSVLGLDVSIDHRGSTGTLTITYATLEQLDDLCNRLTRGI

The full ranking holds about 81,000 sequences; the median of “one-hybrid fitness for binding parS DNA” is about -0.17, and the highest 2% start at about 0.51. The full list was thinned out, with the highest values kept by preference.

In this assay the parent is B1. Put plainly: one-hybrid fitness for binding parS DNA (scaled: cognate 1, non-cognate 0); higher = stronger binding. The note with it: with parS DNA site. In a few lines:
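Selection: bacterial one-hybrid in E. coli USO, HIS3 reporter with the site 19 bp from the promoter, 48 hours at 37°C on M9-minus-histidine plus 0.1 mM IPTG and 5 mM 3-AT. Libraries were Caulobacter ParB with four randomised specificity codons, sequenced on Illumina before and after selection. Fitness is the rescaled log change in variant-to-wild-type read ratio, anchored to the cognate and non-cognate sites.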
Take ERKR: the “one-hybrid fitness for binding parS DNA” value is ≤ 0.2.

Consider LEPN, for which the “one-hybrid fitness for binding parS DNA” value is ≤ 0.2.

Take CCRD: the “one-hybrid fitness for binding parS DNA” value is ≤ 0.2.

Regarding QNCR, the “one-hybrid fitness for binding parS DNA” value is ≤ 0.2.

RQKH: the “one-hybrid fitness for binding parS DNA” value was 0.269.

Turning to RQKN, the “one-hybrid fitness for binding parS DNA” value was 0.433.

For the variant RQKG, the “one-hybrid fitness for binding parS DNA” value amounted to 0.939.

For the variant RQVK, the “one-hybrid fitness for binding parS DNA” value was ≤ 0.2.

Take RQVQ: the “one-hybrid fitness for binding parS DNA” value was ≤ 0.2.

RQVG: the “one-hybrid fitness for binding parS DNA” value was 0.88.

In the case of WNHS, the “one-hybrid fitness for binding parS DNA” value was ≤ 0.2.

Take KAIM: the “one-hybrid fitness for binding parS DNA” value is ≤ 0.2.

As to IGNS, the “one-hybrid fitness for binding parS DNA” value is ≤ 0.2.

For NFGS, the “one-hybrid fitness for binding parS DNA” value was ≤ 0.2.

As to GEDR, the “one-hybrid fitness for binding parS DNA” value is ≤ 0.2.

Turning to QFAT, the “one-hybrid fitness for binding parS DNA” value was ≤ 0.2.

Take GTTA: the “one-hybrid fitness for binding parS DNA” value was ≤ 0.2.

Regarding ATEM, the “one-hybrid fitness for binding parS DNA” value was ≤ 0.2.

Take RTYM: the “one-hybrid fitness for binding parS DNA” value was found to be 0.341.

As for RSKM, the “one-hybrid fitness for binding parS DNA” value is 0.378.

For the variant RTKM, the “one-hybrid fitness for binding parS DNA” value came out at 0.594.

As for RTDM, the “one-hybrid fitness for binding parS DNA” value is 0.289.

For RTVM, the “one-hybrid fitness for binding parS DNA” value was 0.315.

In the case of RTRM, the “one-hybrid fitness for binding parS DNA” value is 0.517.

On to TLKA, for which the “one-hybrid fitness for binding parS DNA” value was ≤ 0.2.

With TQQG, the “one-hybrid fitness for binding parS DNA” value is ≤ 0.2.

With HCKF, the “one-hybrid fitness for binding parS DNA” value is ≤ 0.2.

As for YAFG, the “one-hybrid fitness for binding parS DNA” value was ≤ 0.2.

With KYYR, the “one-hybrid fitness for binding parS DNA” value was ≤ 0.2.

In the case of ILTL, the “one-hybrid fitness for binding parS DNA” value is ≤ 0.2.

As for RCSS, the “one-hybrid fitness for binding parS DNA” value came out at 0.978.

For RMSD, the “one-hybrid fitness for binding parS DNA” value was ≤ 0.2.

For RPSS, the “one-hybrid fitness for binding parS DNA” value was ≤ 0.2.

As to RHSS, the “one-hybrid fitness for binding parS DNA” value came out at 0.912.

Turning to RMSS, the “one-hybrid fitness for binding parS DNA” value is 0.977.

With RHSN, the “one-hybrid fitness for binding parS DNA” value was 0.379.

As for RHSP, the “one-hybrid fitness for binding parS DNA” value was ≤ 0.2.

Turning to RMSH, the “one-hybrid fitness for binding parS DNA” value is ≤ 0.2.

Turning to RISN, the “one-hybrid fitness for binding parS DNA” value was 0.454.

For the variant RCSD, the “one-hybrid fitness for binding parS DNA” value was ≤ 0.2.

In the case of RISD, the “one-hybrid fitness for binding parS DNA” value was ≤ 0.2.

In the case of RISS, the “one-hybrid fitness for binding parS DNA” value was 0.992.

For AKPM, the “one-hybrid fitness for binding parS DNA” value was ≤ 0.2.

For LGTM, the “one-hybrid fitness for binding parS DNA” value is ≤ 0.2.

TQKH: the “one-hybrid fitness for binding parS DNA” value is ≤ 0.2.

With LPSR, the “one-hybrid fitness for binding parS DNA” value was ≤ 0.2.

As to NDSK, the “one-hybrid fitness for binding parS DNA” value was ≤ 0.2.

CAPL: the “one-hybrid fitness for binding parS DNA” value was ≤ 0.2.

As for RWPN, the “one-hybrid fitness for binding parS DNA” value was ≤ 0.2.

Consider SQSF, for which the “one-hybrid fitness for binding parS DNA” value is ≤ 0.2.

PHLE: the “one-hybrid fitness for binding parS DNA” value is ≤ 0.2.

GVSS: the “one-hybrid fitness for binding parS DNA” value was ≤ 0.2.

Regarding LVRT, the “one-hybrid fitness for binding parS DNA” value is ≤ 0.2.

In the case of RFSH, the “one-hybrid fitness for binding parS DNA” value was ≤ 0.2.

For the variant FMSQ, the “one-hybrid fitness for binding parS DNA” value came to 0.554.

As for RFSP, the “one-hybrid fitness for binding parS DNA” value was ≤ 0.2.

RKSP: the “one-hybrid fitness for binding parS DNA” value was ≤ 0.2.

As for RASN, the “one-hybrid fitness for binding parS DNA” value stood at 0.435.

In the case of RKSN, the “one-hybrid fitness for binding parS DNA” value turned out to be 0.296.

Consider RFSS, for which the “one-hybrid fitness for binding parS DNA” value was 1.01.

As to FMSD, the “one-hybrid fitness for binding parS DNA” value is ≤ 0.2.

For FMSS, the “one-hybrid fitness for binding parS DNA” value was ≤ 0.2.

Regarding RASH, the “one-hybrid fitness for binding parS DNA” value is 0.225.

As for RASS, the “one-hybrid fitness for binding parS DNA” value came to 1.

With RKSS, the “one-hybrid fitness for binding parS DNA” value was found to be 0.811.

As to IYTS, the “one-hybrid fitness for binding parS DNA” value was ≤ 0.2.

Consider TWRH, for which the “one-hybrid fitness for binding parS DNA” value is ≤ 0.2.

GPLA: the “one-hybrid fitness for binding parS DNA” value is ≤ 0.2.

Take YVAM: the “one-hybrid fitness for binding parS DNA” value is ≤ 0.2.

In the case of RYVW, the “one-hybrid fitness for binding parS DNA” value came to 0.209.

With HRKW, the “one-hybrid fitness for binding parS DNA” value is ≤ 0.2.

As to RSSD, the “one-hybrid fitness for binding parS DNA” value is ≤ 0.2.

Take RSSP: the “one-hybrid fitness for binding parS DNA” value is ≤ 0.2.

RSSS: the “one-hybrid fitness for binding parS DNA” value was 0.99.

With YNTS, the “one-hybrid fitness for binding parS DNA” value is ≤ 0.2.

For the variant RGGT, the “one-hybrid fitness for binding parS DNA” value was 0.493.

Take RCGT: the “one-hybrid fitness for binding parS DNA” value was found to be 0.882.

As to RSGT, the “one-hybrid fitness for binding parS DNA” value was determined as 0.91.

On to REGT, for which the “one-hybrid fitness for binding parS DNA” value worked out at 0.201.

Turning to RDGT, the “one-hybrid fitness for binding parS DNA” value is ≤ 0.2.

With RPGT, the “one-hybrid fitness for binding parS DNA” value was ≤ 0.2.

Take TFAS: the “one-hybrid fitness for binding parS DNA” value is ≤ 0.2.

In the case of AMCN, the “one-hybrid fitness for binding parS DNA” value was ≤ 0.2.

For LFSE, the “one-hybrid fitness for binding parS DNA” value is ≤ 0.2.

In the case of CKQG, the “one-hybrid fitness for binding parS DNA” value was ≤ 0.2.

On to NSAT, for which the “one-hybrid fitness for binding parS DNA” value is ≤ 0.2.

As to RQVR, the “one-hybrid fitness for binding parS DNA” value is ≤ 0.2.

On to RQVF, for which the “one-hybrid fitness for binding parS DNA” value was ≤ 0.2.

As to RQKC, the “one-hybrid fitness for binding parS DNA” value came out at 0.926.

Turning to RQKK, the “one-hybrid fitness for binding parS DNA” value is ≤ 0.2.

For the variant RQVC, the “one-hybrid fitness for binding parS DNA” value turned out to be 0.828.

As for RQKR, the “one-hybrid fitness for binding parS DNA” value is ≤ 0.2.

RWNM: the “one-hybrid fitness for binding parS DNA” value stood at 0.221.

Take RWNC: the “one-hybrid fitness for binding parS DNA” value was 0.79.

Take RWNR: the “one-hybrid fitness for binding parS DNA” value is ≤ 0.2.

Regarding RWDC, the “one-hybrid fitness for binding parS DNA” value was 0.635.

RWDM: the “one-hybrid fitness for binding parS DNA” value was ≤ 0.2.

On to RWDY, for which the “one-hybrid fitness for binding parS DNA” value stood at 0.264.

On to GKCT, for which the “one-hybrid fitness for binding parS DNA” value was ≤ 0.2.
